Experimental data published in PubChem BioAssay (NCI).
About 83,000 compounds went through this panel and 20% of them were active in at least one assay; those are over-represented in the sample as a whole.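 In brief: 96-well plates, 48 h treatment, single concentration, percent growth endpoint.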 Active and inactive are the calls of the source. How the source made its calls: active means growth percent below 10; inactive means the rest.

What was measured:
Assay in all cases: NCI-60 one-dose screen, 48 h (100 = growth as untreated, 0 = no growth, -100 = all killed)
DU-145 prostate = details: 10 µM
K-562 leukemia = details: 10 µM
MALME-3M melanoma = details: 10 µM
MDA-MB-231 breast = details: 10 µM
RXF 393 renal = details: 10 µM
SF-268 CNS = details: 10 µM
SF-295 CNS = details: 10 µM
SF-539 CNS = details: 10 µM
UACC-257 melanoma = details: 10 µM
M14 melanoma = details: 10 µM
HCT-15 colon = details: 10 µM
HT29 colon = details: 10 µM
SNB-75 CNS = details: 10 µM
SNB-19 CNS = details: 10 µM
U251 CNS = details: 10 µM
PC-3 prostate = details: 10 µM
SK-MEL-5 melanoma = details: 10 µM
UACC-62 melanoma = details: 10 µM unless noted
LOX IMVI melanoma = details: 10 µM
SK-MEL-28 melanoma = details: 10 µM

Measured: growth

CC(=O)/C(Cc1ccccc1)=N/O
inactive: DU-145 prostate 115% | K-562 leukemia 85.5% | MALME-3M melanoma 104% | MDA-MB-231 breast 100% | RXF 393 renal 109% | SF-268 CNS 104% | SF-295 CNS 105% | SF-539 CNS 91.9% | UACC-257 melanoma 89.5% | M14 melanoma 94.8% | HCT-15 colon 99.7% | HT29 colon 92.9% | SNB-75 CNS 89.2% | SNB-19 CNS 98.9% | U251 CNS 94.9% | PC-3 prostate 84.9% | SK-MEL-5 melanoma 106% | UACC-62 melanoma 98.1% | LOX IMVI melanoma 94.2%

CCOC(=O)C1OC1c1ccccc1 (centres undefined)
inactive: DU-145 prostate 107% | K-562 leukemia 103% | MALME-3M melanoma 103% | MDA-MB-231 breast 111% | RXF 393 renal 112% | SF-268 CNS 97.5% | SF-295 CNS 93.2% | SF-539 CNS 99.4% | UACC-257 melanoma 106% | M14 melanoma 97.8% | HCT-15 colon 103% | HT29 colon 112% | SNB-75 CNS 92% | SNB-19 CNS 103% | U251 CNS 98.7% | PC-3 prostate 98.8% | SK-MEL-5 melanoma 99.6% | UACC-62 melanoma 101% | LOX IMVI melanoma 101% | SK-MEL-28 melanoma 110%

C[N+](C)(C)C(=O)c1ccccc1
inactive: DU-145 prostate 114% | K-562 leukemia 117% | MALME-3M melanoma 117% | MDA-MB-231 breast 97.5% | RXF 393 renal 114% | SF-268 CNS 98.2% | SF-295 CNS 114% | SF-539 CNS 98.9% | UACC-257 melanoma 109% | M14 melanoma 95.2% | HCT-15 colon 101% | HT29 colon 104% | SNB-75 CNS 94.8% | SNB-19 CNS 102% | U251 CNS 107% | PC-3 prostate 102% | SK-MEL-5 melanoma 105% | UACC-62 melanoma 94% | LOX IMVI melanoma 99.9% | SK-MEL-28 melanoma 116%

COc1ccc(-c2cc3c(nn2)-c2ccccc2C3=O)cc1
active: MALME-3M melanoma -21.1% | SF-295 CNS -40.7% | HT29 colon -24.8% | SNB-75 CNS -4.76% | U251 CNS -3.45% | SK-MEL-28 melanoma -49.3%
inactive: DU-145 prostate 21.2% | K-562 leukemia 21.9% | MDA-MB-231 breast 59.5% | RXF 393 renal 71.8% | SF-268 CNS 39.1% | SF-539 CNS 82.1% | UACC-257 melanoma 69.6% | M14 melanoma 42.9% | HCT-15 colon 36.7% | SNB-19 CNS 78.9% | PC-3 prostate 18% | SK-MEL-5 melanoma 85.3% | UACC-62 melanoma 84.7% | LOX IMVI melanoma 43.3%

OCC(O)C(O)C(O)C(O)/C=N/O (centres undefined)
inactive: DU-145 prostate 108% | K-562 leukemia 111% | MALME-3M melanoma 110% | MDA-MB-231 breast 97.5% | RXF 393 renal 98.9% | SF-268 CNS 98% | SF-295 CNS 105% | SF-539 CNS 106% | UACC-257 melanoma 62.3% | M14 melanoma 94.7% | HCT-15 colon 105% | HT29 colon 103% | SNB-75 CNS 96.1% | SNB-19 CNS 98.3% | U251 CNS 91% | PC-3 prostate 73.2% | SK-MEL-5 melanoma 101% | UACC-62 melanoma 93.3% | LOX IMVI melanoma 98.3% | SK-MEL-28 melanoma 114%

CC12CC3CC1C(C(=O)O2)C3C(=O)O (centres undefined)
inactive: DU-145 prostate 106% | K-562 leukemia 95.6% | MALME-3M melanoma 94.2% | MDA-MB-231 breast 109% | RXF 393 renal 109% | SF-268 CNS 99.2% | SF-295 CNS 101% | SF-539 CNS 97.4% | UACC-257 melanoma 92.1% | M14 melanoma 117% | HCT-15 colon 104% | HT29 colon 98.9% | SNB-75 CNS 102% | SNB-19 CNS 98.6% | U251 CNS 103% | PC-3 prostate 101% | SK-MEL-5 melanoma 104% | UACC-62 melanoma 98.3% | LOX IMVI melanoma 99.7% | SK-MEL-28 melanoma 106%

COc1cccc(/C=N/NC(=S)NC2CC3CCC2C3)c1O (centres undefined)
inactive: DU-145 prostate 56.6% | K-562 leukemia 39.3% | MALME-3M melanoma 35.9% | MDA-MB-231 breast 55.4% | RXF 393 renal 51.5% | SF-268 CNS 63.3% | SF-295 CNS 15.9% | SF-539 CNS 69.8% | UACC-257 melanoma 73.6% | M14 melanoma 55.7% | HCT-15 colon 26.8% | HT29 colon 93.6% | SNB-19 CNS 72.4% | U251 CNS 42.2% | PC-3 prostate 64.8% | SK-MEL-5 melanoma 67.8% | UACC-62 melanoma 67.7% | LOX IMVI melanoma 44.2% | SK-MEL-28 melanoma 67.6%
active: SNB-75 CNS 5.33%

S=c1sc2ccccc2n1CN1CCCCC1
inactive: DU-145 prostate 99.8% | K-562 leukemia 124% | MALME-3M melanoma 86.6% | MDA-MB-231 breast 98.4% | RXF 393 renal 110% | SF-268 CNS 92.5% | SF-295 CNS 102% | SF-539 CNS 105% | UACC-257 melanoma 104% | M14 melanoma 100% | HCT-15 colon 102% | HT29 colon 101% | SNB-75 CNS 77.6% | SNB-19 CNS 104% | U251 CNS 104% | PC-3 prostate 77.2% | SK-MEL-5 melanoma 104% | UACC-62 melanoma 104% | LOX IMVI melanoma 84.5% | SK-MEL-28 melanoma 106%

Cc1ccc(Cl)cc1NC(=O)N(C)CCO
inactive: DU-145 prostate 131% | K-562 leukemia 98.5% | MALME-3M melanoma 134% | MDA-MB-231 breast 118% | RXF 393 renal 112% | SF-268 CNS 126% | SF-295 CNS 121% | SF-539 CNS 91.9% | UACC-257 melanoma 110% | M14 melanoma 107% | HCT-15 colon 110% | HT29 colon 133% | SNB-75 CNS 126% | SNB-19 CNS 101% | U251 CNS 102% | PC-3 prostate 96% | SK-MEL-5 melanoma 101% | UACC-62 melanoma 109% | LOX IMVI melanoma 107% | SK-MEL-28 melanoma 145%

COCCOC(=O)c1ccc(C(C)C)cc1
inactive: DU-145 prostate 103% | K-562 leukemia 106% | MALME-3M melanoma 92.7% | MDA-MB-231 breast 102% | RXF 393 renal 124% | SF-268 CNS 99.1% | SF-295 CNS 104% | SF-539 CNS 99% | UACC-257 melanoma 81% | M14 melanoma 93.2% | HCT-15 colon 99.5% | HT29 colon 91.9% | SNB-75 CNS 86.9% | SNB-19 CNS 106% | U251 CNS 98.8% | PC-3 prostate 82.9% | SK-MEL-5 melanoma 103% | UACC-62 melanoma 99.4% | LOX IMVI melanoma 95.7% | SK-MEL-28 melanoma 110%

CC(=O)Cc1ccc(-c2ccccc2)cc1
inactive: DU-145 prostate 107% | K-562 leukemia 108% | MALME-3M melanoma 77.1% | MDA-MB-231 breast 95.9% | RXF 393 renal 102% | SF-268 CNS 98% | SF-295 CNS 99.8% | SF-539 CNS 108% | UACC-257 melanoma 98.8% | M14 melanoma 109% | HCT-15 colon 103% | HT29 colon 111% | SNB-75 CNS 98.5% | SNB-19 CNS 101% | U251 CNS 98.3% | PC-3 prostate 97.1% | SK-MEL-5 melanoma 98.7% | UACC-62 melanoma 87.5% | LOX IMVI melanoma 100% | SK-MEL-28 melanoma 114%

CC1(C(=O)O)NC(C(=O)O)Cc2c1[nH]c1ccccc21 (centres undefined)
inactive: DU-145 prostate 110% | K-562 leukemia 96.9% | MALME-3M melanoma 90.5% | MDA-MB-231 breast 104% | RXF 393 renal 110% | SF-268 CNS 113% | SF-295 CNS 90.2% | SF-539 CNS 105% | UACC-257 melanoma 87.6% | M14 melanoma 96.7% | HCT-15 colon 110% | HT29 colon 109% | SNB-75 CNS 88.8% | SNB-19 CNS 108% | U251 CNS 102% | PC-3 prostate 87.4% | SK-MEL-5 melanoma 104% | UACC-62 melanoma 100% | LOX IMVI melanoma 101% | SK-MEL-28 melanoma 103%

NNc1ccccc1C(=O)O
inactive: DU-145 prostate 121% | K-562 leukemia 108% | MALME-3M melanoma 168% | MDA-MB-231 breast 104% | RXF 393 renal 114% | SF-268 CNS 100% | SF-295 CNS 114% | SF-539 CNS 101% | UACC-257 melanoma 103% | M14 melanoma 110% | HCT-15 colon 99.1% | HT29 colon 105% | SNB-75 CNS 89.4% | SNB-19 CNS 113% | U251 CNS 107% | PC-3 prostate 99.1% | SK-MEL-5 melanoma 103% | UACC-62 melanoma 107% | LOX IMVI melanoma 101% | SK-MEL-28 melanoma 118%

O=[N+]([O-])c1ccc(S(=O)(=O)NN=C2CCCCC2)cc1
inactive: DU-145 prostate 121% | K-562 leukemia 111% | MALME-3M melanoma 101% | MDA-MB-231 breast 108% | RXF 393 renal 117% | SF-268 CNS 116% | SF-295 CNS 97.8% | SF-539 CNS 109% | UACC-257 melanoma 95.6% | M14 melanoma 106% | HCT-15 colon 115% | HT29 colon 107% | SNB-75 CNS 87.8% | SNB-19 CNS 99.8% | U251 CNS 111% | PC-3 prostate 96.8% | SK-MEL-5 melanoma 105% | UACC-62 melanoma 117% | LOX IMVI melanoma 95% | SK-MEL-28 melanoma 110%

N#Cc1ccc(NC(=O)Nc2cccc(C#N)c2)cc1
inactive: DU-145 prostate 116% | K-562 leukemia 46.1% | MALME-3M melanoma 121% | MDA-MB-231 breast 92.1% | RXF 393 renal 99.3% | SF-268 CNS 112% | SF-295 CNS 89.3% | SF-539 CNS 93.9% | UACC-257 melanoma 89.2% | M14 melanoma 98.1% | HCT-15 colon 67.4% | HT29 colon 97.3% | SNB-75 CNS 97.8% | SNB-19 CNS 103% | U251 CNS 91.8% | PC-3 prostate 57.3% | SK-MEL-5 melanoma 81.8% | UACC-62 melanoma 93.7% | LOX IMVI melanoma 91.6% | SK-MEL-28 melanoma 108%
